# In PubChem BioAssay (NCATS):
# Inconclusive results are not listed. Entries that show only a call come without a potency. The source made the active and inactive calls. Unless noted, calls follow the shape of the dose curve; as a rule, active = well fitted curve in the direction sought with a large enough effect; inconclusive = small, poorly fitted or top-dose-only effect, or another doubt; inactive = no such curve, though single readings can be large; an effect the other way counts as inactive or inconclusive.
# Legend:
# [1] = biological target: Chromobox protein homolog 1 (Homo sapiens) (UniProt P83916); assay: qHTS Validation Assay for Inhibitors of HP1-beta Chromodomain Interactions with Methylated Histone Tails (AID 488953);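 also: loss of AlphaScreen luminescence from HP1-beta binding biotinylated H3K9me3 peptide; series mostly up to about 110 µM; nearly all actives have a fitted effect of over 50% in size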
# In short: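 HP1-beta (50 nM) was preincubated 30 min at room temperature with biotinylated H3(1-18)K9me3 peptide (50 nM) in PBS pH 7.4, 0.01% Tween-20, then with compounds 30 min. AlphaScreen signal was read after streptavidin donor/nickel chelate acceptor beads (10 ug/mL final).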
# [2] = biological target: Methanococcus maripaludis chaperonin (MmCpn) (UniProt Q6LX38); assay: High-Throughput Screening for Modulators of Cytosolic Chaperonin Activity: MmCpn Primary Screen (AID 488978);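 also: 50 nM MmCpn enzyme hydrolysing 30 µM ATP at 37 °C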
# In short: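 Measures ATPase turnover of the M. maripaludis chaperonin (50 nM final) against 30 uM ATP over 10 min at 37C, with compound added 5 min beforehand at room temperature. ADP is quantified by HTRF immunodetection.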
# [3] = biological target: Thyrotropin receptor (Homo sapiens) (UniProt P16473); assay: qHTS Assay for Antagonists of the Thyroid Stimulating Hormone Receptor (AID 488980); also: series mostly up to about 58 µM
# In short: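 Cells expressing human TSHR (HEK293) are dispensed in HBSS/HEPES containing 70 uM RO 20-1724, compound is added, then TSH at EC80 (4 nM final). Antibody in lysis buffer follows, 30 minutes at room temperature before HTRF detection.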
# [4] = biological target: D(1A) dopamine receptor (Homo sapiens) (UniProt P21728); assay: HTS Assay for Allosteric Agonists of the Human D1 Dopamine Receptor: Primary Screen for Agonists (AID 488981)
# In short: (§1)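 Calcium flux in an inducible, force-coupled HEK293 Trex D1 line (overnight at 30 C): agonist mode is the 180 s kinetic read after compound; potentiator mode is the following 180 s read after dopamine at EC20.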
# [5] = biological target: D(1A) dopamine receptor (Homo sapiens) (UniProt P21728); assay: HTS Assay for Allosteric Agonists of the Human D1 Dopamine Receptor: Primary Screen for Potentiators (AID 488982)
# In short: as §1
# [6] = biological target: D(1A) dopamine receptor (Homo sapiens) (UniProt P21728); assay: HTS Assay for Allosteric Agonists of the Human D1 Dopamine Receptor: Primary Screen for Antagonists (AID 488983);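 also: calcium flux response to an EC80 dopamine challenge measured with no-wash dye; nearly all actives have a fitted effect of over 65% in size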
# In short: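 Tetracycline-induced HEK293 T-REx cells expressing force-coupled D1 were plated overnight at 30 C, dye-loaded for calcium, and read kinetically. Compounds were pinned in, then an EC80 dopamine challenge followed after 180 s to reveal antagonism.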
# [7] = Validation screen for small molecules that induce genotoxicity in human embryonic kidney (HEK293T) cells expressing luciferase-tagged ELG1 (AID 493106); settings: luminescence; also: potency is read from the fitted curve at half-maximal effect
# In short: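 HEK293T cells expressing luciferase-tagged ELG1 were exposed to compound or DMSO vehicle for 16 hr at 37 °C, 5% CO2. Genotoxic stress raises ELG1 levels, so increased luciferase signal after ONE-Glo addition and 30 min at room temperature marks hits.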
# [8] = biological target: Thyrotropin-releasing hormone receptor (Homo sapiens) (UniProt P34981); assay: qHTS for Small Molecule Agonists and Allosteric Enhancers of Human TRH Receptor: Validation Screen for Agonists (AID 493127;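 active = calcium activation more than 3 SD above the typical response in the agonist read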;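 also: intracellular calcium rise by fluo-8 fluorescence before TRH EC20 addition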); settings: TRH receptor agonist cell assay; at 2 µM; stronger effect = higher value
# In short: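 TRHR-expressing cells were plated overnight in serum-containing medium, then loaded with fluo-8 calcium dye at room temperature for 30 min–1.5 h. After a 10 s baseline, compound was pin-transferred and calcium fluorescence (ex 480/em 530) read kinetically for agonist response.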
# [9] = Nrf2 qHTS screen for inhibitors: Validation (AID 493153; active = well fitted inhibition curve with a large enough effect in the main read-out, with a control signal flat, not every such curve was filed as active); settings: viability change: measured here: cytotoxicity max response
# In short: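 A549 cells carrying an ARE-driven firefly luciferase reporter, in 5% FBS OPTI-MEM, were treated with compounds in concentration-response for 18-24 h at 37°C. Viability was read by CellTiter-Fluor fluorescence, then Nrf2 activity by luciferase luminescence.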
# [10] = qHTS for Inhibitors of Cell Surface uPA Generation: Validation Assay (AID 493164);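 also: RAW 264.7 macrophage cells exposed to compound for 18 h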
# In short: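 RAW 264.7, 4000 cells/well, o/n plating; cpd 7-pt 1:5 dilution 2.45 nM–38.3 uM final; 18 h, 37 C/5% CO2; ATP-Lite, 5 s luminescence exposure.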
# [11] = biological target: Galactokinase (Homo sapiens) (UniProt P51570); assay: qHTS Validation Assay for Inhibitors of Human Galactokinase (GALK) (AID 493189)
# In short: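 Compounds were pin-transferred into ATP buffer, then GALK-galactose mix was added (final 5 nM enzyme, 100 uM galactose, 35 uM ATP). After 1 h at room temperature, remaining ATP was measured luminescently.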
# [12] = Validation screen for small molecules that induce DNA re-replication in SW480 colon adenocarcinoma cells (AID 504364)
# In short: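 SW480 cells seeded at 250 per well were exposed to compound or DMSO for 48 hr at 37 C, 5% CO2, then stained with Hoechst for 40 min. DNA content per nucleus was imaged (405 nm ex, 500-530 nm em).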
# [13] = biological target: Peptidyl-prolyl cis-trans isomerase NIMA-interacting 1 (Homo sapiens) (UniProt Q13526); assay: qHTS Validation Assay to Find Inhibitors of Pin1 (AID 504536; active = well fitted inhibition curve with a large enough effect in the polarisation, with a control signal flat, not every such curve was filed as active; the % refers to the polarisation)
# In short: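 Fluorescence polarization competition: compounds (titration) displace HiFluor-488-labeled Pin1-1b peptide from Pin1 (0.3 uM final) in pH 7.5 HEPES buffer with DTT, 10 min at room temperature; %Activity normalized to no-enzyme wells, curves fitted.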
# [14] = biological target: Phosphoglycerate kinase, glycosomal (Trypanosoma brucei brucei) (UniProt P07378); assay: qHTS Validation Assay to Find Inhibitors of Phosphoglycerate Kinase (AID 504547)
# In short: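 Inhibition of the enzyme is judged by a Kinase-Glo Plus luminescent signal following a one-hour incubation at room temperature. Because 1,3-BPG is unstable, it is made in situ by GAPDH at 100nM final; no-PGK wells define the baseline.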
# [15] = biological target: Ubiquitin carboxyl-terminal hydrolase 1 (Homo sapiens) (UniProt O94782); assay: Inhibitors of USP1/UAF1: Pilot qHTS (AID 504865); also: nearly all actives have a fitted effect of over 35% in size; also: potency is read from the fitted curve at half-maximal effect
# In short: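 Kinetic fluorescence assay: 1nM USP1/UAF1, 15 min compound preincubation, then 150nM Ub-Rho; 480/540 nm.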
# [16] = qHTS for Inhibitors of ATXN expression: Validation of Cytotoxic Assay (AID 588349)
# In short: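 HEK293 cells were dosed with titrated compounds for 72 hr at 37 degrees C. Viability was read by CellTiter Glo luminescence, with intracellular ATP as the marker of cell survival.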
# [17] = qHTS for Inhibitors of ATXN expression: Validation (AID 588378); also: series mostly up to about 57 µM; nearly all actives have a fitted effect of over 75% in size
# In short: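 Validation of ATXN2 expression inhibitors uses a cell-based luciferase fusion reporter in HEK293 cells, with 24 h compound exposure and paired viability (fluorescence) and reporter (luminescence) end-point reads.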
# [18] = biological target: Transient receptor potential cation channel subfamily V member 1 (Homo sapiens) (UniProt Q8NER1); assay: HTS Assay for Compounds that Act as Enhancers of the Vanilloid Receptor 1 (AID 488979)
# In short: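 Calcium influx kinetics via Fluo-8 (480/520 nm) in TRPV1-expressing cells, 2000/well cultured overnight at 35.5C. Compound-alone read 3 min (agonist phase), followed by EC20 capsaicin challenge for 2 min (enhancer phase).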
# [19] = biological target: ATP-dependent 6-phosphofructokinase (Trypanosoma brucei brucei) (UniProt O15648); assay: qHTS Assay to Find Inhibitors of T. brucei phosphofructokinase: hit validation (AID 492961);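 also: luminescence reports ADP formed as PFK phosphorylates fructose-6-phosphate with ATP; series mostly up to about 51 µM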
# In short: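 In this biochemical qHTS validation, titrated compounds were tested against 1.25 nM PFK with 0.1 mM ATP and 0.5 mM F6P. Percent activity came from controls lacking or containing enzyme.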
# [20] = biological target: DNA dC->dU-editing enzyme APOBEC-3G (Homo sapiens) (UniProt Q9HC16); assay: qHTS for inhibitors of Vif-A3G interactions: Validation (AID 588379)
# In short: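 HeLa cells stably expressing Vif and A3G-eYFP, 700 cells/well, incubated overnight at 37 deg C, then exposed to compound overnight at 37 deg C. Inhibition of Vif-mediated degradation read as increased yellow fluorescence (Ex 488/Em 500-530) by laser-scanning cytometry.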
# D(1A) dopamine receptor (Homo sapiens), sequence (P21728 whole entry, looked up): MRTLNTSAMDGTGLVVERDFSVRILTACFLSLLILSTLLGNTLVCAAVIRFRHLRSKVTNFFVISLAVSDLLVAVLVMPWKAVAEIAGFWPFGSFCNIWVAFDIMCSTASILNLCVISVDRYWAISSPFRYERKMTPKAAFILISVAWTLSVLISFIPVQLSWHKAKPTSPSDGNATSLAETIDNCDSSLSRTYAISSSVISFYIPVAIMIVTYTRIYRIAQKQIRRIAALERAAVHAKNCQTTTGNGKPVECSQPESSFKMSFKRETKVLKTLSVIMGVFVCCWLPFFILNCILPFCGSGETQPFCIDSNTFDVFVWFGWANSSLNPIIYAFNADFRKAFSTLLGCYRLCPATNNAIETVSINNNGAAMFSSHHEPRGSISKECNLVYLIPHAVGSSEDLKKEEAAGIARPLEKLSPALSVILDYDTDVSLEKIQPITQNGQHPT
# Ubiquitin carboxyl-terminal hydrolase 1 (Homo sapiens), sequence (O94782 whole entry, looked up): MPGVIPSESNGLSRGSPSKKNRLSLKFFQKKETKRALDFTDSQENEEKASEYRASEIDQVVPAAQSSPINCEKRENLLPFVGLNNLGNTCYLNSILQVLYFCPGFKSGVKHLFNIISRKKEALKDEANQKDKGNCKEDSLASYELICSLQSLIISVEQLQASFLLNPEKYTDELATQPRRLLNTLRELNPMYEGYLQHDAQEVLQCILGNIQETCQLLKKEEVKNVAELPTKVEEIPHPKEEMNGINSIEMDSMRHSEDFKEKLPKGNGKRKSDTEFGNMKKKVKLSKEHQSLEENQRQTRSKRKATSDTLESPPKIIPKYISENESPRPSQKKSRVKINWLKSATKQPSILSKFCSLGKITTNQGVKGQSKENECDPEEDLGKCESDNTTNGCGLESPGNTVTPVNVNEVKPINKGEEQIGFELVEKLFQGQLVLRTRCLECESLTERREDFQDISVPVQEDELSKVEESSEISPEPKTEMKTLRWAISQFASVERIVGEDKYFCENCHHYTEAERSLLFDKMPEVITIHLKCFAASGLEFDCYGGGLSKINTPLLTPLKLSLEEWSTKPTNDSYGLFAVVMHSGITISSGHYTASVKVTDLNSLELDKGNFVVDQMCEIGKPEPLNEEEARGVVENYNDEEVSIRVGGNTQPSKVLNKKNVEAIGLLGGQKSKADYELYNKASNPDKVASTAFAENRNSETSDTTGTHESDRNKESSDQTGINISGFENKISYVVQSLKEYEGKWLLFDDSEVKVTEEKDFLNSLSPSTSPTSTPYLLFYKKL
# ATP-dependent 6-phosphofructokinase (Trypanosoma brucei brucei), sequence (O15648 whole entry, looked up): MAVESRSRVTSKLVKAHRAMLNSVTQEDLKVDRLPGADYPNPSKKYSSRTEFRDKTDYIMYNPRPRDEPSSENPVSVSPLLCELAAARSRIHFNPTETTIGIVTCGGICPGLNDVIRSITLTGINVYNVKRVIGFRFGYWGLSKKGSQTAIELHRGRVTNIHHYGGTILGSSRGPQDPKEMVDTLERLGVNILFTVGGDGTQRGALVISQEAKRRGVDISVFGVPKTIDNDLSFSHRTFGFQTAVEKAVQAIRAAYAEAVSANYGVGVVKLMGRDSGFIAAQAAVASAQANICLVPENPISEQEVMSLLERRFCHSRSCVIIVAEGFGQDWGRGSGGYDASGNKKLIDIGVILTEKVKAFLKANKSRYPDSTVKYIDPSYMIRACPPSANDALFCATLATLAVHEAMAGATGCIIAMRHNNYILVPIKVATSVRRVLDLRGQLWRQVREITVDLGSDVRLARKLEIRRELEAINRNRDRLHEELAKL
# Thyrotropin-releasing hormone receptor (Homo sapiens), sequence (P34981 whole entry, looked up): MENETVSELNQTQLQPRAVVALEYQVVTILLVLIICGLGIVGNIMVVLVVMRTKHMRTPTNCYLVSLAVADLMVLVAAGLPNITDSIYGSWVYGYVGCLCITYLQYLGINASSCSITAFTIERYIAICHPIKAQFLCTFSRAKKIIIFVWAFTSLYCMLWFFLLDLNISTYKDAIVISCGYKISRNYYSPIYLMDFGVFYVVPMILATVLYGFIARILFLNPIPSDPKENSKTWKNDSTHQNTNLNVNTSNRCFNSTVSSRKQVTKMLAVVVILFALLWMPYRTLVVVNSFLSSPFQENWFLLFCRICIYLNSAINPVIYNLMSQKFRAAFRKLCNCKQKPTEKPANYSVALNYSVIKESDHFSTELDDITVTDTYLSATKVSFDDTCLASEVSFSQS
# Thyrotropin receptor (Homo sapiens), sequence (P16473 whole entry, looked up): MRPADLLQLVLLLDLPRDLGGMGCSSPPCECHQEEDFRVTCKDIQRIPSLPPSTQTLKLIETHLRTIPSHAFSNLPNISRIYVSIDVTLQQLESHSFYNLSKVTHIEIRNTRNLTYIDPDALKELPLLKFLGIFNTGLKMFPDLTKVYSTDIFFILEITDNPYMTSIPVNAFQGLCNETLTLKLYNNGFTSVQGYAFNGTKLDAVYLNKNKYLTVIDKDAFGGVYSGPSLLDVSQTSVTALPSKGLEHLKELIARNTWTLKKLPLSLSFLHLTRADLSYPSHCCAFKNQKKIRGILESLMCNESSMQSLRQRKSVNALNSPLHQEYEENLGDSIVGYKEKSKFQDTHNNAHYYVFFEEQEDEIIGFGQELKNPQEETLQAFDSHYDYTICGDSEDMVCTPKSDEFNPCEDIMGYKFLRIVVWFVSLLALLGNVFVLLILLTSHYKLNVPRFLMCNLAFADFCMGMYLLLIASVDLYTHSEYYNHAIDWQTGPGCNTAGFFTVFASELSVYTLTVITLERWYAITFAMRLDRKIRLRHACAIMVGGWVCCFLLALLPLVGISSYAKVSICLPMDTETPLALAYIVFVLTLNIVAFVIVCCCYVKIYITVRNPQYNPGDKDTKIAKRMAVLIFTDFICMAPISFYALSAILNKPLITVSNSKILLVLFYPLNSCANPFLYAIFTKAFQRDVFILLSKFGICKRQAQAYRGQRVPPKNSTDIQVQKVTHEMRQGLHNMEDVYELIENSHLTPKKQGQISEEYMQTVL
# Peptidyl-prolyl cis-trans isomerase NIMA-interacting 1 (Homo sapiens), sequence (Q13526 whole entry, looked up): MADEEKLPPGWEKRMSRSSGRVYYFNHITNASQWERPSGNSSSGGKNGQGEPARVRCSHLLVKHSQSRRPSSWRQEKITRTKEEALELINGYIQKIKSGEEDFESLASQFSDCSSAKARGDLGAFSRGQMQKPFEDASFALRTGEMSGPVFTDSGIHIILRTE
# DNA dC->dU-editing enzyme APOBEC-3G (Homo sapiens), sequence (Q9HC16 whole entry, looked up): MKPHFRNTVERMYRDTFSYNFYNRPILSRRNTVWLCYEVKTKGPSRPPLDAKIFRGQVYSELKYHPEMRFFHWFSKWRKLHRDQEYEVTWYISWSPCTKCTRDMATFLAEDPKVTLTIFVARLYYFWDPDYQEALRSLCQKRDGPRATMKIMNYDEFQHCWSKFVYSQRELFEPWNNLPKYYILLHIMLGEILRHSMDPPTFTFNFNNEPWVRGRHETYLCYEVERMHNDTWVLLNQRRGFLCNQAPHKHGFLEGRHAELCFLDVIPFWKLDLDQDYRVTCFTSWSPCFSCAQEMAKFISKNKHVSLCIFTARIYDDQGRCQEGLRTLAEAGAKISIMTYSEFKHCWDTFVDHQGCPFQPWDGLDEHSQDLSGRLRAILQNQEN
# Transient receptor potential cation channel subfamily V member 1 (Homo sapiens), sequence (Q8NER1 whole entry, looked up): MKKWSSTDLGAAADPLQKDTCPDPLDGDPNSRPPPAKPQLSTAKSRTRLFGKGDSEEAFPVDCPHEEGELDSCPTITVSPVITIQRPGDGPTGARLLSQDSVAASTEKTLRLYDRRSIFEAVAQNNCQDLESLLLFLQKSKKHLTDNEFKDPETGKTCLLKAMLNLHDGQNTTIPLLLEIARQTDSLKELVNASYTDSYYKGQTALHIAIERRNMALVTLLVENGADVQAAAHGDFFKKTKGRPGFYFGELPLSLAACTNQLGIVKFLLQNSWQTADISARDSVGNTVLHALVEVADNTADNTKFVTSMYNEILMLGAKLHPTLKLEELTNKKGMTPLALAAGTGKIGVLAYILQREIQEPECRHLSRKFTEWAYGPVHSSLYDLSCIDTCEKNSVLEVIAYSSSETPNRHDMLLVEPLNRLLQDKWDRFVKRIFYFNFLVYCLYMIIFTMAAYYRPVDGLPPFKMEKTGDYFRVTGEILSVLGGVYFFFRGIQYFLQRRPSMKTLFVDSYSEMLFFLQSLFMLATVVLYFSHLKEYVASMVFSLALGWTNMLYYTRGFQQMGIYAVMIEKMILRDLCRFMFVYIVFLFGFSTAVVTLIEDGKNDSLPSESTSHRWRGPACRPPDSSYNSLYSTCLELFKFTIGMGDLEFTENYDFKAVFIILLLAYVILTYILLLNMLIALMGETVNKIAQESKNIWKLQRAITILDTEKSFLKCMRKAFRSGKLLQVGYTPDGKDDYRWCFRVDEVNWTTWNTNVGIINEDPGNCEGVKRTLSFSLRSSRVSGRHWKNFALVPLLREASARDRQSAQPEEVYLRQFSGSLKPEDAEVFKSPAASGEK
# Phosphoglycerate kinase, glycosomal (Trypanosoma brucei brucei), sequence (P07378 whole entry, looked up): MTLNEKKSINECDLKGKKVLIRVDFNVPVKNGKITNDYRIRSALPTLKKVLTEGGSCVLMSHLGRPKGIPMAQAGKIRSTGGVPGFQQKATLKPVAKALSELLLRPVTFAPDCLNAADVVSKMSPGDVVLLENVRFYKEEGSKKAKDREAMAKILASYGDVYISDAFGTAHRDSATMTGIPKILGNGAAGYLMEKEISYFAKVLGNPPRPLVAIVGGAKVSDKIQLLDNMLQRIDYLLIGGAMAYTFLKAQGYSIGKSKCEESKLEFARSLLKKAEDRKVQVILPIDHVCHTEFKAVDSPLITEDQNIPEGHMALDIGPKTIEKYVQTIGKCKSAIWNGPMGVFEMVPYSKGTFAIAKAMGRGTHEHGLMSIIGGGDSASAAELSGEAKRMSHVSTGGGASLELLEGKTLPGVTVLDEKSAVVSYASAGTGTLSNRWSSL
# Chromobox protein homolog 1 (Homo sapiens), sequence (P83916 whole entry, looked up): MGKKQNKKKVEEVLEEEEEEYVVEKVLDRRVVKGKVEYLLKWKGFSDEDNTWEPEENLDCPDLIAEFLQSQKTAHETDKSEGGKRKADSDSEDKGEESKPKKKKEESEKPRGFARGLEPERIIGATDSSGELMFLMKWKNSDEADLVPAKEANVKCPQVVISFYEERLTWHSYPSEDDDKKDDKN
smiles,measurement,setting,value
O=c1c2ccccc2nc2n1CCc1c-2[nH]c2ccccc12,outcome,[1],inactive
same,outcome,[2],inactive
same,outcome,[3],inactive
same,outcome,[4],inactive
same,outcome,[5],inactive
same,outcome,[6],inactive
same,Potency,[7],8.2 µM (active)
same,activation,[8],-4.5% (inactive)
same,outcome,[9],inactive
same,viability change,[9],-3.53%
same,outcome,[10],inactive
same,outcome,[11],inactive
same,outcome,[12],inactive
same,outcome,[13],inactive
same,outcome,[14],inactive
same,Potency,[15],inactive
same,outcome,[16],inactive
same,outcome,[17],inactive
CC[C@H](CO)Nc1nc(NCc2ccccc2)c2ncn(C(C)C)c2n1,outcome,[18],inactive
same,outcome,[3],inactive
same,activation,[8],0.312% (inactive)
COC(=O)C[C@](O)(CCCC(C)(C)O)C(=O)O[C@@H]1C(OC)=C[C@]23CCCN2CCc2cc4c(cc2[C@H]13)OCO4,outcome,[19],inactive
same,Potency,[15],inactive
same,outcome,[20],inactive
CC[C@H]1CN2CCc3cc(OC)c(OC)cc3[C@H]2C[C@@H]1C[C@@H]1NCCc2cc(OC)c(OC)cc21,outcome,[19],inactive
CC1(C)O[C@@H]2C[C@@H]3[C@H]4C[C@@H](F)C5=CC(=O)C=C[C@]5(C)[C@@]4(F)[C@@H](O)C[C@]3(C)[C@]2(C(=O)CO)O1,outcome,[19],inactive
same,Potency,[15],inactive
COC(=O)C1=C(C)NC(C)=C(C(=O)OCCN2CCN(C(c3ccccc3)c3ccccc3)CC2)C1c1cccc([N+](=O)[O-])c1 (stereo not given),outcome,[19],inactive
same,Potency,[15],inactive
CC[C@@]1(O)C(=O)OCc2c1cc1n(c2=O)Cc2cc3cc(O)ccc3nc2-1,Potency,[15],inactive
COc1cc(C(=O)NS(=O)(=O)c2ccccc2C)ccc1Cc1cn(C)c2ccc(NC(=O)OC3CCCC3)cc12,outcome,[19],inactive
same,Potency,[15],35.5 µM (active)
CCC1=C[C@@H]2CN(C1)Cc1c([nH]c3ccccc13)[C@@](C(=O)OC)(c1cc3c(cc1OC)N(C)[C@@H]1[C@@](O)(C(=O)OC)[C@H](OC(C)=O)[C@]4(CC)C=CCN5CC[C@]31[C@@H]54)C2,outcome,[19],inactive
CN1c2cc(O)c(N=NC(N)=O)cc2CC1S(=O)(=O)O (stereo not given),outcome,[19],inactive
C[C@H]1C[C@@H]2[C@@H]([C@@H](O)C[C@@]3(C)[C@H]2CC[C@]3(O)C(=O)CO)[C@@]2(C)C=CC(=O)C=C12,outcome,[19],inactive
same,Potency,[15],inactive
CC=CC1=C(C(=O)O)N2C(=O)[C@H](NC(=O)[C@H](N)c3ccc(O)cc3)[C@@H]2SC1,outcome,[19],inactive
same,Potency,[15],inactive
Nc1ccc(S(=O)(=O)Nc2ncccn2)cc1,outcome,[19],inactive
same,Potency,[15],inactive
Nc1ccn([C@@H]2O[C@H](CO)[C@H](O)C2(F)F)c(=O)n1,outcome,[19],inactive
same,Potency,[15],inactive
O=C(O)CO.[NH2-].[NH2-].[Pt+2],outcome,[19],inactive
same,Potency,[15],inactive
COc1c(N2C[C@@H]3CCCN[C@H]3C2)c(F)cc2c(=O)c(C(=O)O)cn(C3CC3)c12,outcome,[19],inactive
same,Potency,[15],inactive
CC(C)(C)NC(=O)[C@H]1CN(Cc2cccnc2)CCN1C[C@@H](O)C[C@@H](Cc1ccccc1)C(=O)N[C@H]1c2ccccc2C[C@H]1O,outcome,[19],inactive
O=c1[nH]c(=O)n(C2CCCO2)cc1F (stereo not given),outcome,[19],inactive
same,Potency,[15],inactive
Nc1ccn([C@@H]2CS[C@H](CO)O2)c(=O)n1,outcome,[19],inactive
